The values below come from PubChem BioAssay (Tox21).

Results filed as inconclusive are left out. Unmarked numbers belong to inactive results. Calls of active or inactive are those of the source. Calls come from the whole dose curve; as a rule, active = well fitted inhibition curve with a large enough effect in the repeat runs; inconclusive = weak or mixed curves; inactive = no such curve, though single readings can be large or run the other way.
% is set by controls: 0 for no effect and ±100 for the full control effect; potency is the fitted concentration of half-maximal effect.

Chain of Cytochrome P450 1A2 (Homo sapiens) (P05177 whole entry, looked up): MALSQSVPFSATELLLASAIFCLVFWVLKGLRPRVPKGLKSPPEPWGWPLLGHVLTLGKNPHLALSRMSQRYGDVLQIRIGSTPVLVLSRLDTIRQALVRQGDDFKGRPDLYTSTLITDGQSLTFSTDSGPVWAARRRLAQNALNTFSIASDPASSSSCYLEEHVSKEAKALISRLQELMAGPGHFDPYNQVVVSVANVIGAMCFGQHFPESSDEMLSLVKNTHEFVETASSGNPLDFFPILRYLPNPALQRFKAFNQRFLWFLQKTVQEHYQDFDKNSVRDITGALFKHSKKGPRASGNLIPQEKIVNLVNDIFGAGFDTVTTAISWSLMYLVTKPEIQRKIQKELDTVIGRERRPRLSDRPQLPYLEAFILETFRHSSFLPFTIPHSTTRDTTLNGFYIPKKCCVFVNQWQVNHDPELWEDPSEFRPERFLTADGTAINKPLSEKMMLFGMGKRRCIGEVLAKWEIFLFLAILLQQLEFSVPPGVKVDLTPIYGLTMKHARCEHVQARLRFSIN

This experiment concerns the target Cytochrome P450 1A2 (Homo sapiens) (UniProt P05177). Put plainly: Cytochrome P450 Family 1 Subfamily A Member 2 (CYP1A2) small molecule antagonists: luciferase reporter qHTS assay (AID 1671199). Note: nearly all actives have a fitted effect of over 50% in size. Conditions: P450-Glo CYP1A2 enzyme, luciferin luminescence, 1 h; series mostly up to 115 µM; activity change, negative = inhibition: at the top concentration. The procedure, abridged:
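Enzymatic CYP1A2 assay, human, luminescent: 10 min compound–enzyme–substrate preincubation, 1 h NADPH-dependent turnover, 20 min detection step, room temperature throughout. Reduced light indicates lower CYP1A2 activity.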
In general terms: In a reporter assay the amount or activity of a reporter protein is the signal.
For `Cn1c(=O)c2c(ncn2CC(O)CO)n(C)c1=O` (stereo unspecified), the “activity change, negative = inhibition” value was 2.84% [at 53 µM].
With `CCOC(=O)C1=C(C)NC(C)=C(C(=O)OC)C1c1cccc([N+](=O)[O-])c1` (stereo unspecified), the “activity change, negative = inhibition” value was -17.9% [at 53 µM].
The same measure, in the same setting: next, `CC(C)(C)C(=O)OCOP(=O)(COCCn1cnc2c(N)ncnc21)OCOC(=O)C(C)(C)C`: -2.93% [at 53 µM].
Turning to `NCc1ccccc1`, the Potency is 31.7 µM (active).
With `CCCCCCc1ccc(N)cc1`, the Potency was 28.3 µM (active).
Still for that read-out and setting: as for `COC(=O)CSc1cc(N=c2sc(=O)n3n2CCCC3)c(F)cc1Cl`, the figure is 3.17 µM (active); as for `CC(C)c1ccccc1C(C)C`, 35.6 µM (active).
Consider `CCOC(=O)[C@H](CCc1ccccc1)N[C@H]1CCc2ccccc2N(CC(=O)O)C1=O`, for which the Potency was 12.9 µM (active).
For `N#Cc1cc2ccccc2c2ccccc12`, the Potency was 0.0636 µM (active).
Turning to `O=C(O)C(c1ccc(Cl)cc1)c1ccc(Cl)cc1`, the “activity change, negative = inhibition” value is -4.34%.
For `Cc1nc2ccccc2n1Cc1ccc(Cl)cc1`, the Potency is 7.23 µM (active).
Turning to `Nc1nc(N)c2nc(CNc3ccc(C(=O)N[C@@H](CCC(=O)O)C(=O)O)cc3)cnc2n1`, the “activity change, negative = inhibition” value was -20%.
As for `Nc1nc(N)c(-c2ccccc2)s1`, the Potency was 30.9 µM (active).
Take `Cc1cc(CC(=O)O)c(C)n1-c1ccc(Cl)cc1`: the “activity change, negative = inhibition” value was -2.08% [at 53 µM].
Take `CC(=O)O[C@H]1C[C@@H]2CC[C@@H]3[C@H](CC[C@@]4(C)[C@H]3C[C@H]([N+]3(C)CCCCC3)[C@@H]4OC(C)=O)[C@@]2(C)C[C@@H]1N1CCCCC1`: the “activity change, negative = inhibition” value is -5.31% [at 53 µM].
As to `CCOc1ccc2[nH]cc(C(=O)NCc3ccccc3)c(=O)c2n1`, the Potency was 31.7 µM (active).
With `C#CCOC(=O)[C@@H](C)Oc1ccc(Oc2ncc(Cl)cc2F)cc1`, the Potency is 5 µM (active).
Consider `O=C(Nc1ccccc1)OCC(CN1CCCCC1)OC(=O)Nc1ccccc1` (stereo unspecified), for which the “activity change, negative = inhibition” value is -4.93% [at 53 µM].
`CCCCCOC(=O)c1ccc(O)cc1`: the Potency is 2.55 µM (active).
As for `Cc1ccc2c(ccc3ccccc32)c1`, the Potency is 3.18 µM (active).
As to `Cc1c(Cn2ccnc2)c2ccccc2n1CCC(=O)O`, the Potency was 12.3 µM (active).
For the molecule `COc1ccc([C@@H]2Sc3ccccc3N(CCN(C)C)C(=O)[C@@H]2OC(C)=O)cc1`, the “activity change, negative = inhibition” value is 0.0019% [at 53 µM].
Regarding `C=CC[N+]1([C@H]2C[C@H]3[C@@H]4CC[C@H]5C[C@H](OC(C)=O)[C@@H](N6CCCCC6)C[C@]5(C)[C@H]4CC[C@]3(C)[C@H]2OC(=O)CC)CCCCC1`, the “activity change, negative = inhibition” value is 1.92% [at 53 µM].
On to `CCCC[C@H]1CN(CC2CCOCC2)C(=O)OC12CCN(C1(C)CCN(C(=O)c3c(C)ncnc3C)CC1)CC2`, for which the Potency was 35.2 µM (active).
With `O=C1CCCCCO1`, the Potency is 35.9 µM (active).
As for `O=S1(=O)c2cccc3cccc(c23)N1CCCN1CCN(c2ccc(F)cc2)CC1`, the Potency was 15.5 µM (active).
For `O=C(c1ccc(O)cc1)c1ccc(O)cc1`, the Potency was 39.9 µM (active).
For the molecule `C[C@@H](C1=C(CCN(C)C)Cc2ccccc21)c1ccccn1`, the “activity change, negative = inhibition” value was 0.29% [at 53 µM].
As to `c1ccc(OCc2ccc(CCCN3CCOCC3)cc2)cc1`, the “activity change, negative = inhibition” value is -23% [at 53 µM].
With `CCN(CC)CCNC(C(=O)OCCC(C)C)c1ccccc1` (stereo unspecified), the “activity change, negative = inhibition” value is -25.7% [at 53 µM].
As to `O=[N+]([O-])c1cc[n+]([O-])cc1`, the Potency is 31.7 µM (active).
In the case of `CCCCOC(=O)c1ccccc1C(=O)OCC(CC)CCCC` (stereo unspecified), the Potency is 12.6 µM (active).
With `CC(C)(C)C1CCCCC1O` (stereo unspecified), the “activity change, negative = inhibition” value is -12.7%.
As to `COc1ccc2[nH]c(S(=O)Cc3ncc(C)c(OC)c3C)nc2n1` (stereo unspecified), the Potency is 24.5 µM (active).
On to `CC(=O)c1c(C)c([N+](=O)[O-])c(C(C)(C)C)c([N+](=O)[O-])c1C`, for which the Potency was 11.2 µM (active).
As to `O=C(CCN1CCN2CCCC2C1)N1c2ccccc2Sc2ccc(Cl)cc21` (stereo unspecified), the activity change, negative = inhibition is -23.8% [at 23.6 µM].
